Screens as filed in PubChem.
Only a sample is shown.
aSyn 5UTR act = Activators working through SNCA 5'UTR binding (MLPCN); 300,000 tested, 7.1% active; activity score, % (tested at 7.5 µM), hits read low; AID 1814; alpha-synuclein 5'UTR reporter, activators screen; in the data active means activity score below about -60%
* hit, by the source's call.

SMILES	aSyn 5UTR act
Cc1cc(NC(=O)c2noc3c2CCCCC3)no1	-168.4*
C=CCNc1nc(-c2cc3ccccc3o2)cs1	-72.7*
Cc1ccc(NC(=O)c2ccc(C(=O)c3ccccc3)cc2)nc1	-108.9*
CN1C(c2ccc(F)cc2)=CS/C1=C(/C#N)c1nnc(N2CCOCC2)n1-c1ccccc1	-73.7*
CCOc1ccc(C2=Nn3c(nnc3-c3ccc(OC)cc3)SC2)cc1	84.3
Oc1ccc(CN2CCN(c3ccccc3)CC2)c2cccnc12	79.5
O=C(CC(=O)c1ccccc1)Nc1ccccc1C(F)(F)F	-63.4*
Nc1nnnn1/N=C/C=C/c1ccccc1	-115.3*
N/C(=N\OC(=O)c1ccc(F)cc1)c1cccc([N+](=O)[O-])c1	-109.7*
CCn1ccnc1CNC(=O)c1ccc2oc(CCCc3ccccc3)nc2c1	-75.5*
CSc1nc(O)c(N=Nc2ccc(F)cc2F)c(=O)[nH]1	-137.8*
Nc1nc(-c2ccc(Oc3ccccc3)cc2)cs1	-122.7*
OCCCN=c1cc(-c2ccccc2)oc2ccc(Cl)cc12	-440.1*
CCC1=Nc2cc(C(=O)NCc3ccco3)ccc2Sc2ccc(C)cc21	104.2
O=[N+]([O-])c1cccc(NC(=S)Nc2nc(-c3ccc(Cl)cc3Cl)cs2)c1	72.6
Clc1ccc(Nc2nc(C3CC3)cs2)cc1	-189.6*
COc1ccc(-c2nnc(NC(=O)c3ccc4c(c3)OCCO4)o2)cc1	104.7
C=CCC1(CC=C)CCCN1C(=O)C1CCC(=O)N(CCc2ccccc2)C1 (stereo unspecified)	-180.7*
O=C(Nc1cccnc1)c1cc2c(s1)-c1ccccc1OC2	-126.4*
O=C(NC1CCCCCCC1)c1ccc(Br)cc1	-92.3*
COc1cccc(NC(=O)COc2ccccc2C(N)=O)c1	-75.2*
CN(C)/C=C(\C#N)C(=O)N/N=C/c1ccccc1	-68.6*
CC(=O)C(C)Oc1ccc2c3c(c(=O)oc2c1)CCCC3 (stereo unspecified)	-79.1*
Cc1cccc2c1-c1sc(C(=O)Nc3cccnc3)cc1CO2	-117.8*
COC(=O)c1sccc1-c1ccc(C(=O)Nc2cccc(Cl)c2)o1	-124.9*
SMILES	aSyn 5UTR act
c1cncc(-c2nc3ccccc3s2)c1	-147.7*
CC(C)c1ccc(/C=C2\SC(=S)N(CCC(=O)NCCCn3ccnc3)C2=O)cc1	98.4
Clc1ccc(Br)cc1-c1nc(-c2ccncc2)no1	-188.5*
Cc1ccc2oc(-c3ccc(NC(=O)c4ccc5c(c4)OCO5)cc3)nc2c1	-104.9*
CCc1nc(SCc2ccc(Br)cc2)n[nH]1	-88.3*
Cc1ccc(NC(=O)C(C)OC(=O)c2n[nH]c3ccccc23)cc1 (stereo unspecified)	-70.9*
Nc1nc(-c2cc(O)ccc2[N+](=O)[O-])cc(-c2ccccc2)c1[N+](=O)[O-]	-119.7*
COc1cc(C(F)(F)F)ccc1C(=O)NCCc1ccco1	-162.9*
Cc1ccccc1C(=O)N1CCN(c2ccc(NC(=O)c3ccc([N+](=O)[O-])o3)cc2)CC1	-167.8*
C=CCSC1=NNC(c2ccc(C(C)(C)C)cc2)=NN1	-89.5*
COc1ccc(-c2ccc(SCC(=O)Nc3cccc(C(C)=O)c3)nn2)cc1OC	-82.3*
Cc1c(Br)c(C(=O)N2CCc3ccccc32)nn1C	-126.8*
O=C(c1ccco1)N1CCN(c2ncnc3c2cnn3-c2ccccc2)CC1	-94.3*
Nc1cc(N)nc(SCCOc2ccccc2)n1	-69.4*
CC(=O)Nc1ccc(NC(=O)c2ccccc2F)cc1	-81.4*
Cc1ccc2nc(-c3ccc(NC(=S)NCCC(C)C)cc3)sc2c1	-192.4*
CC(=O)c1ccc(OCc2ncc(C(F)(F)F)cc2Cl)cc1	-81.0*
O=C(c1ccc(Cl)s1)N1CCc2ccccc21	-195.2*
Cc1ccc(S(=O)(=O)Nc2cccc(C(=O)NCc3cccnc3)c2)cc1F	-72.6*
CCOC(=O)N1CCN(C(=O)CSCC(=O)Nc2nc(-c3ccc(-c4ccccc4)cc3)cs2)CC1	-125.7*
CNC(=O)c1cc2c(s1)-c1ccccc1CC2	-132.9*
O=C(CSc1ccccc1)Nc1ccc2c(c1)OCO2	-125.0*
CCc1ccc(Nc2ncc3c(n2)CC(C)(C)CC3=O)cc1	-141.4*
CCOC(=O)N1CCC(NC(=O)c2ccc3c(c2)sc2nc(-c4ccc(OC)cc4)cn23)CC1	-98.2*
O=C(O)c1cccc(-c2nnn(Cc3ccccc3)n2)c1	-84.6*
SMILES	aSyn 5UTR act
COc1cccc(/C=C2\CCC(C3CCCC3)C2=O)c1 (stereo unspecified)	-98.8*
Cc1ccc(C(=O)NC(=S)Nc2cc(-c3nc4ccccc4s3)ccc2C)cc1	-95.1*
COc1ccccc1Nc1nc2ccccc2[nH]1	-119.7*
O=C(Oc1ccc(Cl)cc1)N1CCCCC1	-110.4*
O=C(Nc1cc(N2CCCCC2)ncn1)c1ccc(F)cc1	-86.3*
COc1ccc(C(=O)O/N=C(\N)c2ccccc2)cc1	-82.4*
CC(C)CC(=O)Nc1ccc2oc(-c3cccnc3)nc2c1	-120.1*
CC(C)(C)CC(=O)Nc1nnc(CCc2ccccc2)s1	-113.5*
